Values joined by “and” are separate entries in the source; they are usually repeats but may differ in a detail not shown here. Identical values can stand only once. Counter-ions that a name gives are not always drawn.
Columns and labels:
Assay in all cases: cell viability relative to vehicle control; higher = less cytotoxic
Conditions in all cases: 10 µM
K562 = tested on: K562
Procedure, shortened: (§1)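 Four leukaemia lines, as CRISPR-edited mutant clones and isogenic wild-type clones, were tested against Selleck bioactive, kinase and epigenetic probe libraries after removal of identity-inconsistent compounds. Cells were exposed to a single 10 µM dose for 48 h, and CellTiter-Glo luminescence was then read. Viability was calculated relative to the on-plate vehicle control.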

MARIMO = tested on: MARIMO
Procedure, shortened: as §1

MOLM14 = tested on: MOLM14
Procedure, shortened: as §1

OCI-AML2 = tested on: OCI-AML2
Procedure, shortened: as §1

Row | Structure (SMILES) | cell viability (K562; SRSF2 genotype: SRSF2 P95H/wt) | cell viability (K562; SRSF2 genotype: SRSF2 wt/wt) [%] | cell viability (MARIMO; SRSF2 genotype: SRSF2 P95H/wt) [%] | cell viability (MARIMO; SRSF2 genotype: SRSF2 wt/wt) [%] | cell viability (MOLM14; SRSF2 genotype: SRSF2 P95H/wt) [%] | cell viability (MOLM14; SRSF2 genotype: SRSF2 wt/wt) [%] | cell viability (OCI-AML2; SRSF2 genotype: P95H/wt) [%] | cell viability (OCI-AML2; SRSF2 genotype: wt/wt) [%]
1 | CN(C)CCOc1ccc(/C(=C(/CCCl)c2ccccc2)c2ccccc2)cc1 [Toremifene Citrate (Fareston, Acapodene)] | 64.7% and 56.1% | 71.9 | 53.7 | 65.5 | 56 | 55.7 | 60 | 51.7
2 | CCOC(=O)C1=C(C)NC(C)=C(C(=O)OC)C1c1cccc([N+](=O)[O-])c1 (configuration not stated) [Nitrendipine] | 101% and 104% | 100 | 97.3 | 99.9 | 97.7 | 103 | 122 | 111
3 | COc1cc(S(=O)(=O)O)ccc1O [Sulfogaiacol] | 106% and 109% | 113 | 108 | 112 | 107 | 104 | 117 | 105
4 | COc1ccc2c(O[C@@H]3C[C@H]4C(=O)N[C@]5(C(=O)NS(=O)(=O)C6CC6)C[C@H]5/C=C\CCCCN(C)C(=O)[C@@H]4C3)cc(-c3nc(C(C)C)cs3)nc2c1C | 70.6% and 60.2% | 62.9 | 61.6 | 75.3 | 79.1 | 71.6 | 55.2 | 58.8
5 | C=CC[N+]1([C@H]2C[C@H]3[C@@H]4CC[C@H]5C[C@H](O)[C@@H](N6CCOCC6)C[C@]5(C)[C@H]4CC[C@]3(C)[C@H]2OC(C)=O)CCCC1 [Rocuronium bromide] | 98.3% and 90.4% | 91.2 | 90.3 | 95.3 | 103 | 96.7 | 88.1 | 99.3
6 | COc1cc(CCC(C)=O)ccc1O [Vanillylacetone] | 104% and 93.6% | 91.8 | 100 | 108 | 101 | 101 | 97.8 | 108
7 | C=CC(=O)Nc1cc(N2CCN(CC)CC2)ccc1Nc1cc(N(C)C(=O)Nc2c(Cl)c(OC)cc(OC)c2Cl)ncn1 | 26.8% and 16.8% | 28.7 | 37.6 | 31.7 | 0.69 | 0.44 | 1.37 | 1.1
8 | CC(C)=CCC[C@](C)(O[C@@H]1O[C@H](CO)[C@@H](O)[C@H](O)[C@H]1O)[C@H]1CC[C@]2(C)[C@@H]1[C@H](O)C[C@@H]1[C@@]3(C)CC[C@H](O)C(C)(C)[C@@H]3[C@@H](O)C[C@]12C [Ginsenoside F1] | 107% and 106% | 102 | 105 | 97.8 | 109 | 104 | 105 | 106
9 | CC(C)(C)c1ccc(S(=O)(=O)NCc2ccc(C(=O)Nc3cccnc3)cc2)cc1 | 31.8% and 20.2% | 26.6 | 20.9 | 32.5 | 9.88 | 1.9 | 5.52 | 5.41
